Assay outcomes deposited in PubChem by National Center for Advancing Translational Sciences (NCATS).
EPAC1 antagonist: antagonists of human EPAC1. O95398. EPAC1 GEF assay, Rap1b-BODIPY-GDP exchange fluorescence. Potency, µM (series often up to 115 µM), without a hit: top-dose activity change, negative = inhibition, hits mostly inhibitors. 360,000 tested, 0.14% active;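 note: plate controls were vehicle for no effect and positive control for full effect; nearly all actives have a fitted effect of over 50% in size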
Target sequence (O95398 whole entry, looked up): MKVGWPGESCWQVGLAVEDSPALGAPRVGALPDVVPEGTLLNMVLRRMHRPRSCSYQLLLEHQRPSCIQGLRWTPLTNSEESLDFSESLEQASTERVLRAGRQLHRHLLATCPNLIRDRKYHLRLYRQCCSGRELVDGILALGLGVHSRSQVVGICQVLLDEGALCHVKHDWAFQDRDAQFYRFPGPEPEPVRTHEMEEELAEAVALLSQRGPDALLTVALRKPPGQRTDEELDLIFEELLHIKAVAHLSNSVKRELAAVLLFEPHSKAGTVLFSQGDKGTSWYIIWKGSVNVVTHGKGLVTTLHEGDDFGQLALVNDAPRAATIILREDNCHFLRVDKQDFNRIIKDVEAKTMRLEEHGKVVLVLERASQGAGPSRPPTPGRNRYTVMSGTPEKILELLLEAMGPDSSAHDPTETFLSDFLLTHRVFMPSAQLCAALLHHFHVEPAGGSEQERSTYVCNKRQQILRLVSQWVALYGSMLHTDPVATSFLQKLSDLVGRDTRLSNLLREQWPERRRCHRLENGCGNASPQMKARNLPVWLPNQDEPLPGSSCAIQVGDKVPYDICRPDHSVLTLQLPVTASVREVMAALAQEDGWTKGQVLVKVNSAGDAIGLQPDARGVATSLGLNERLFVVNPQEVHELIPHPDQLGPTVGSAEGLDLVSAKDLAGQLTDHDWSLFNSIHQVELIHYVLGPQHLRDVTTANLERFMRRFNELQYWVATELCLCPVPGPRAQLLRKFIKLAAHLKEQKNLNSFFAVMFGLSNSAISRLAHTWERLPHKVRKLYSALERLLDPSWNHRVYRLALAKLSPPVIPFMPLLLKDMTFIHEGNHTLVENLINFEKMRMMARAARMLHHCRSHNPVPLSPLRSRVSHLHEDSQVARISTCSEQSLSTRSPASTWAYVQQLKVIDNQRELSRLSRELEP
12-LOX inh: inhibitors of human 12S-lipoxygenase ALOX12. 580,000 tested, 1.1% active. Potency, µM (series often up to 108 µM), inactives show top-dose activity change, negative = inhibition, actives largely listed as inhibitors. purified 12hLO, xylenol orange hydroperoxide absorbance. AID 1671190; note: % is set by controls: 0 for no effect and ±100 for the full control effect
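Purified human 12hLO at 150 nM in 25 mM Hepes, 0.01% Triton X-100, pH 7.0, preincubated 15 min at room temperature with compound. Reaction started with 40 uM arachidonic acid, 30 min at room temperature. Hydroperoxide measured by Fe-xylenol orange, 573/405 nm absorbance ratio.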
EPAC2 ag: activates human EPAC2 exchange factor | EPAC2 activation, biochemical qHTS; response scale: 100% = 6.5 mM cAMP response | Potency, µM (highest dose often 154 µM), for the others: top-dose activation, most hits filed as activators | 360,000 tested, 0.079% active | AID 720711; note: nearly all actives have a fitted effect of over 50% in size
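Compounds were added across a concentration range to EPAC2 (100 nM), RAP1B-BODIPY-GDP (250 nM) and GDP (50 uM). After 5 min at room temperature, fluorescence was recorded at 5-min intervals for 30 min.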
USP1-UAF1 inh: blocks the human USP1/UAF1 deubiquitinase complex; recombinant USP1/UAF1, Ub-Rhodamine cleavage fluorescence; Potency, µM (highest dose often 57.1 µM), inactives show at the top dose activity change, negative = inhibition, most hits filed as inhibitors; 390,000 tested, 0.23% active; AID 743255; note: % is set by controls: 0 for no effect and ±100 for the full control effect; nearly all actives have a fitted effect of over 60% in size
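High-throughput fluorogenic screen: 1nM USP1/UAF1 complex, Ub-Rho substrate 150nM final, 50mM HEPES pH 7.8 with 0.5mM EDTA, 0.1 mg/ml BSA, 1mM TCEP and 0.01% Tween-20.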
EPAC1 agonist: EPAC1 (human) agonism; Potency, µM (series often up to 154 µM), inactives show at the highest dose activation, most hits filed as activators; 360,000 tested, 0.073% active; O95398; EPAC1 agonist qHTS, biochemical assay; response scale: 100% = response to 6.5 mM cAMP; note: nearly all actives have a fitted effect of over 60% in size
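EPAC1 100 nM, Rap1B–BODIPY-GDP 250 nM, unlabeled GDP 50 uM; compound titration; 5 min RT; kinetic read ex480/em540 at 5-min intervals ×30 min; data normalized to 6.5 mM cAMP agonist control.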
EPAC2 antagonist: antagonists of human EPAC2; Q8WZA2; EPAC2 GEF exchange of Rap1B-BODIPY-GDP, fluorescence; Potency, µM (titrated, usually from 114 µM), without a hit: at the highest dose activity, negative = inhibition, actives largely listed as inhibitors; 360,000 tested, 0.18% active; note: % is set by controls: 0 for no effect and ±100 for the full control effect; nearly all actives have a fitted effect of over 45% in size
An asterisk follows results filed as active; ? = inconclusive; nt = not tested or not shown; [ ] = another dose, or the depositor's remark. Sampled rows, rich in hits. Any-hit rate of the full collection: about 1.3%. Calls come from the whole dose curve; as a rule, active = well fitted curve in the direction sought with a large enough effect; inconclusive = small, poorly fitted or top-dose-only effect, or another doubt; inactive = no such curve, though single readings can be large; an effect the other way counts as inactive or inconclusive. Potency is the fitted concentration of half-maximal effect.

SMILES	EPAC1 antagonist	12-LOX inh	EPAC2 ag	USP1-UAF1 inh	EPAC1 agonist	EPAC2 antagonist
CC(C)c1noc(-c2cn(C3CCCN(C(=O)c4cccc5[nH]ccc45)C3)nn2)n1 (centres undefined)	nt	12%	nt	nt	nt	nt
O=c1c(-c2ccco2)nc2ccccc2n1C(CCc1ccccc1)c1nc2ccccc2[nH]1 (centres undefined)	-27%	?	-16%	nt	4%	-3%
Clc1ccc(N/N=C/c2cccc(Cl)c2Cl)cc1Cl	nt	1µM*	nt	nt	nt	nt
COc1ccc(C2CCCN2CC(=O)N2CCN(c3cccc(C(F)(F)F)c3)CC2)c(OC)c1 (centres undefined)	nt	-25%	nt	nt	nt	nt
O=C(c1cccc(Cl)c1)N1CCC(c2nn(-c3ccc(Cl)cc3)c(=O)[nH]2)CC1	nt	14µM*	nt	nt	nt	nt
COc1ccc2sc(/C=C/c3ccccc3O)[n+](C)c2c1	-3%	40µM*	16%	?	10%	38%
CCOc1ccc(OCCn2c(=S)[nH]c3ccccc32)cc1	-13%	?	1%	-1%	-9%	-19%
CC(=O)c1cccc(-c2cnc3ccc(-c4cccc(CO)c4)nn23)c1	nt	-6%	nt	nt	nt	nt
Cc1cccc(NC(=O)CC(C)(C(=O)O)c2ccccc2)c1C (centres undefined)	nt	-35%	nt	nt	nt	nt
CCc1ccc(/C(C)=N/NC(=O)c2ccc(C(C)(C)C)cc2)cc1	nt	8%	nt	nt	nt	nt
COc1cc(/C=C(/C#N)C(=O)NC2CC2)ccc1O	nt	5%	nt	nt	nt	nt
CC1(C)CC(=O)C2=C(C1)NC(=S)C(C#N)C21CCCCC1 (centres undefined)	0%	7.9µM*	3%	-20%	1%	6%
O=C(CSc1nnc2ccccn12)Nc1ccc(S(=O)(=O)N2CCCC2)cc1	nt	-3%	nt	nt	nt	nt
CC(=O)Nc1cc(-c2ccccc2N(C)C)cn2c(-c3cccc(C(F)(F)F)c3)cnc12	-20%	8.9µM*	-19%	nt	-24%	?
CC(C)Oc1ccc(C(CCNCc2ccc(O)cc2)c2ccccc2)cc1 (centres undefined)	-1%	40µM*	7%	-23%	-5%	-1%
CCc1ccc(-c2cc(C)no2)cc1S(=O)(=O)Nc1cc(F)ccc1F	nt	-1%	nt	nt	nt	nt
CCCCNC(=O)c1cc(-c2ccc(OCC)cc2)nc2ccccc12	nt	-40%	nt	nt	nt	nt
COc1ccccc1/C=C1\SC(=S)N(NS(=O)(=O)c2ccccc2)C1=O	56µM*	-28%	-5%	-3%	5%	?
Cc1ccc(C(=O)/C=C/c2cc(Br)c(O)c(Br)c2)cc1	nt	28µM*	nt	nt	nt	nt
[N-]=C=C1C(=S)NC(=O)[C@H]([n+]2ccccc2)[C@H]1c1ccc(Cl)cc1	7%	10µM*	5%	-12%	-17%	5%
COc1ccc(CN2CCC(Cc3ccccc3)CC2)cc1OC	3%	?	1%	-18%	10%	1%
CC(C)c1ccc(CCNC(=S)Nc2ccc(Cl)cc2Cl)cc1	nt	14µM*	nt	nt	nt	nt
CC(C)C(=O)N1c2ccccc2NC2=C(C(=O)CC(C)(C)C2)C1c1ccccc1 (centres undefined)	nt	9%	nt	nt	nt	nt
O=C(NN1C(=O)/C(=C/C=C/c2ccco2)SC1=S)c1ccccc1O	?	13µM*	4%	-16%	0%	3%
Cc1ccc(NC(=O)CSC2=C(C#N)C(c3ccco3)CC(=O)N2)cc1 (centres undefined)	-6%	?	-19%	-29%	13%	-2%
SMILES	EPAC1 antagonist	12-LOX inh	EPAC2 ag	USP1-UAF1 inh	EPAC1 agonist	EPAC2 antagonist
Cc1cccc(CNc2cc(-c3c(C)noc3C)ncn2)c1	nt	-15%	nt	nt	nt	nt
CC(C)(C)NC(=O)COC(=O)c1cc(=O)c2ccccc2o1	nt	-2%	nt	nt	nt	nt
COC(=O)CCC(=O)OC1(C)C(=O)C2=CN(c3ccc(OC)cc3)C(c3ccc(OC)cc3)=CC2=C(Br)C1=O (centres undefined)	5%	nt	3%	?	8%	-12%
COCC(=O)OC1CCn2c1nc1c2C(=O)C(C)=C(NC(C)=O)C1=O (centres undefined)	?	-27%	24%	4.5µM*	7%	?
N=C1/C(=C\c2ccc(-c3cccc(C(=O)O)c3)o2)C(=O)N=C2SC=C(c3ccccc3)N12	?	40µM*	5%	-13%	?	20%
Cc1cccc(-n2c(=O)c3c(cc(C)n3C)n(CC(=O)Nc3c(C)cccc3C)c2=O)c1	nt	71µM*	nt	nt	nt	nt
COc1ccc(OCC(=O)NC(=S)Nc2ccc(S(=O)(=O)Nc3cc(OC)nc(OC)n3)cc2)cc1	2%	?	0%	1%	-3%	-1%
Cc1ccc(-c2cc(Nc3cccc(C)c3)nc(C)n2)cc1	nt	50µM*	nt	nt	nt	nt
Cc1cc(C2=NNC(=NCCc3ccccc3)SC2)c(C)n1CC1CCCO1 (centres undefined)	5%	?	-2%	-18%	-2%	-2%
O=C(O)C(c1ccccc1)N1C(=O)/C(=C\c2ccc(O)c(O)c2)SC1=S (centres undefined)	32µM*	?	-2%	?	-3%	22µM*
CCS[C@H]1CCN2C(=O)c3cc(-c4ccc(F)cc4F)ccc3NC(=O)[C@H]12	nt	45µM*	nt	nt	nt	nt
Clc1cccc(Nc2cc3c(cn2)CN(Cc2cccnc2)CCN3)c1	nt	20%[176 µM]	nt	nt	nt	nt
Fc1ccc2c(c1)/C(=N/Nc1ccccn1)CCS2	-18%	-16%	17%	-14%	10%	-20%
O=C(/C=C/c1ccco1)Oc1ccc(Sc2ccc(OC(=O)/C=C/c3ccco3)cc2)cc1	nt	11µM*	nt	nt	nt	nt
CCCCCCCCCCOc1ccc(C(=O)Oc2ccc(Cl)cc2Cl)cc1	nt	1%	nt	nt	nt	nt
COc1cc(/C=C(/C#N)C(=O)c2c(Cl)cccc2Cl)cc(OC)c1OC	nt	0.5µM*	nt	nt	nt	nt
COc1cc(C(C)=O)ccc1OCC(O)Cn1nc(C)c(Br)c1C (centres undefined)	19%	4.5µM*	11%	-14%	5%	13%
CN1CCCC1	nt	-5%[176 µM]	nt	nt	nt	nt
CCN(CC)CCCNC(=O)c1cc(-c2ccc(OC)cc2)nc2ccccc12	nt	6.3µM*	nt	nt	nt	nt
CCc1c(O)nc(SC2CC(=O)N(c3ccccc3)C2=O)[nH]c1=O (centres undefined)	-11%	10µM*	5%	-11%	3%	-2%
CCN(CC)S(=O)(=O)c1cccc(C(=O)N(C)Cc2cccs2)c1	nt	-7%	nt	nt	nt	nt
O=C(Nc1cccc(Cl)c1)c1cnc2ccccc2n1	nt	-19%	nt	nt	nt	nt
COc1cc2c(cc1OC)C(c1ccccc1)N(C(=O)c1ccco1)CC2 (centres undefined)	-30%	30%[57.4 µM]	15%	-3%	-4%	10µM*
Cc1cc(C)n(Cc2n[nH]c(=S)n2Cc2ccccc2)n1	3%	?	0%	-10%	-5%	9%
